Reference: PubChem BioAssay AID1159580 (chemical genetic matrix, 2015)
Hit rate of the full screen: of about 5,500 compounds, about 2,000 (36%) were called active. Roughly 18% stayed inconclusive and do not appear here. Rule as the data show it: active = normalized growth mostly below about 0.91 (no sharp cut-off); inconclusive = no clear call, values can overlap the other calls; inactive = mostly above about 0.92. This is one part of the list.

Assay: chemical genetic growth profiling, strain panel (AID 1159580);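 also: tested at 20 µM; growth read once vehicle control cultures reached saturation at 30 °C; 1 = growth at the plate median or of vehicle wells; lower values mean less growth of the strain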
Settings: growth OD

Measured: normalized growth

NC(=O)CCSCCC(N)=O
inactive: S. cerevisiae deletion strains, locus YAL013W, strain DEP1, hits give low values 0.992 | S. cerevisiae deletion strains, locus YBR229C, strain ROT2, hits give low values 0.995 | S. cerevisiae deletion strains, locus YDL101C, strain DUN1, hits give low values 0.996 | S. cerevisiae deletion strains, locus YDL134C, strain PPH21, hits give low values 1.02 | S. cerevisiae deletion strains, locus YDR150W, strain NUM1, hits give low values 0.999 | S. cerevisiae deletion strains, locus YEL061C, strain CIN8, hits give low values 1.01 | S. cerevisiae deletion strains, locus YGR078C, strain PAC10, hits give low values 0.988 | S. cerevisiae deletion strains, locus YHR030C, strain SLT2, hits give low values 0.972 | S. cerevisiae deletion strains, locus YHR087W, strain rtc3, hits give low values 1 | S. cerevisiae deletion strains, locus YJR043C, strain POL32, hits give low values 0.976 | S. cerevisiae deletion strains, locus YJR075W, strain HOC1, hits give low values 1 | S. cerevisiae deletion strains, locus YLR039C, strain RIC1, hits give low values 1.02 | S. cerevisiae deletion strains, locus YLR058C, strain SHM2 (second series), hits give low values 0.997 | S. cerevisiae deletion strains, locus YLR085C, strain ARP6, hits give low values 1.06 | S. cerevisiae deletion strains, locus YLR262C, strain YPT6, hits give low values 1.03 | S. cerevisiae deletion strains, locus YML094W, strain GIM5, hits give low values 1.01 | S. cerevisiae deletion strains, locus YMR219W, strain ESC1, hits give low values 1.01 | S. cerevisiae deletion strains, locus YMR263W, strain SAP30, hits give low values 0.991 | S. cerevisiae deletion strains, locus YMR307W, strain GAS1, hits give low values 1.09 | S. cerevisiae deletion strains, locus YNL153C, strain GIM3, hits give low values 0.979 | S. cerevisiae deletion strains, locus YNL298W, strain CLA4 (second series), hits give low values 0.988 | S. cerevisiae deletion strains, locus YNL322C, strain KRE1, hits give low values 1.03 | S. cerevisiae deletion strains, locus YNR030W, strain Alg12, hits give low values 0.981 | S. cerevisiae deletion strains, locus YPL055C, strain LGE1, hits give low values 1.02 | S. cerevisiae deletion strains, locus YPL241C, strain CIN2, hits give low values 0.995 | S. cerevisiae deletion strains, locus YPR135W, strain CTF4, hits give low values 0.92 | S. cerevisiae strains, strain wild type, hits give low values 1.02
